Screen size: about 1,100 compounds; about 760 (69%) were called active. The rule behind the calls is not given here. So high a share suggests a set chosen from earlier hits. The list shows a part of the results.

This note sets out measurements from PubChem BioAssay AID1259417 (TB Discovery Research, Infectious Disease Research Institute, 2018).

This assay is described as follows: M. tuberculosis growth inhibition, HTS (AID 1259417).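 Note: bacteria grown with compound for 5 days at 37 °C.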 The note with it: stronger effect = higher value, concentration not given here.
[1] abbreviates: M. tuberculosis DsRed fluorescence growth inhibition.
[2] abbreviates: M. tuberculosis growth inhibition.

Take `Cc1ccc(CSCC(=O)Nc2ccccc2)cc1`: the inhibition reads like this: under setting [1], 3.53% (active); under setting [2], 35.4%.
`CCN(CC)c1ccc(NC(=S)NCCc2ccc(OC)c(OC)c2)cc1`: the inhibition reads like this: under setting [1], 91.5% (active); under setting [2], 100%.
For the compound `COc1ccc(C)c2sc(N(CCCn3ccnc3)C(=O)c3cccs3)nc12`, the inhibition by setting is: under setting [1], 51.2% (active); under setting [2], 44.6%.
The like results for `CCCOC(=O)CSc1nnc(-c2cc(OC)c(OC)c(OC)c2)o1` were, in that order, 71.2% (active) and 87.3%.
As for `CCc1ccccc1-n1c(=O)oc2ccc(Cl)cc2c1=O`, the inhibition runs as follows: under setting [1], 101% (active); under setting [2], 100%.
In the case of `Cc1cccc(C(=O)Nc2nc3ccccc3[nH]2)c1`, the inhibition was 36.9% (active) under setting [1] and 35.3% under setting [2].
The like results for `CN(C)c1ccc(Nc2nc(-c3ccccn3)cs2)cc1` were, in that order, 54.1% (active) and 38.2%.
The corresponding values for `CCOc1cc2c3c(c1)C1(C(=O)N3C(C)(C)C=C2C)C(C#N)=C(N)Oc2cc(O)ccc21` (stereo not drawn) are 10.6% (inactive) and -4.41%.
Consider `CCOC(=O)CN(C#N)c1nc(N(C)C)nc(N(C)C)n1`, for which the inhibition reads like this: under setting [1], 98.5% (active); under setting [2], 98.9%.
The like results for `COc1ccc(-c2cc(C(=O)NN=CC=Cc3ccccc3OC)[nH]n2)cc1` were, in that order, 9.99% (active) and 65%.
On to `COC(=O)COc1ccc(-c2ccc(C)cc2)cc1`, for which the inhibition is 35.7% (active) under setting [1] and 70.9% under setting [2].
`COc1cc(OC)c(-c2nn3c(C4CCCCC4)nnc3s2)cc1OC`: the inhibition under setting [1] was 3% (inactive) and the inhibition under setting [2] was determined as 4.48%.
Turning to `CCOC(=O)c1c(NC(=O)c2ccccc2C)sc(C)c1-c1ccc(OC)c(OC)c1`, the inhibition runs as follows: under setting [1], -3.52% (inactive); under setting [2], -17.9%.
The like results for `CCOC(=O)CSc1nnc(-c2ccc([N+](=O)[O-])cc2)o1` were, in that order, 95.7% (active) and 95.6%.
The like results for `O=c1c2ccccc2nc(C=Cc2ccc([N+](=O)[O-])o2)n1-c1cccc(O)c1` were, in that order, 6.18% (inactive) and -1.52%.
The corresponding values for `COC(=O)CSc1nnc(-c2ccc(OC)c(OC)c2)o1` are 79.2% (active) and 92.4%.
With `COc1ccc(-c2nsc(SCC(=O)NCc3ccco3)n2)cc1`, the inhibition was 93.1% (active) under setting [1] and 66.6% under setting [2].
The corresponding values for `O=C(Cn1nc(CNc2ccc(Cl)cc2)[n+]2c1CCCCC2)c1ccc(Br)cc1` are 92.9% (active) and 94.4%.
The like results for `Cc1ccc(Sc2ccc(C=O)o2)cc1` were, in that order, -0.277% (inactive) and 24.1%.
The like results for `COc1ccc(OCC(=O)Nc2ccc(I)cc2C)cc1` were, in that order, 22% (active) and 56.8%.
For `COc1ccccc1C1=Nc2cccc3cccc(c23)N1`, the inhibition reads like this: under setting [1], 45.9% (active); under setting [2], 45.8%.
The corresponding values for `Nc1nnc(Sc2ncccc2[N+](=O)[O-])s1` are 98.8% (active) and 98.6%.
With `O=C(OCn1nnc2ccccc2c1=O)c1ccccc1`, the inhibition runs as follows: under setting [1], 40.5% (active); under setting [2], 44.9%.
Turning to `CCOC(=O)c1c(NC(=O)c2cccc(OC(C)=O)c2)sc(CC)c1-c1ccccc1`, the inhibition is, setting by setting: under setting [1], 2.11% (inactive); under setting [2], -5.86%.
The like results for `O=C(Nc1nnc(-c2ccco2)o1)c1cccc(C(F)(F)F)c1` were, in that order, 88.4% (active) and 94.4%.
With `Cc1cccc(OCC(O)CN2CCN(CCN3C(=O)c4cccc5cccc(c45)C3=O)CC2)c1C` (stereo not drawn), the inhibition was 3.21% (inactive) under setting [1] and -19.3% under setting [2].
For `Cc1ccc(-c2nnc(NC(=O)c3ccccc3C)o2)c(C)c1`, the inhibition runs as follows: under setting [1], 84.4% (active); under setting [2], 87.2%.
Regarding `O=C(Nc1nnc(-c2ccccc2Cl)o1)c1ccco1`, the inhibition was -3.23% (inactive) under setting [1] and -7.63% under setting [2].
With `Cc1ccc2c(C)nc(Nc3nc(CSc4nc5ccccc5s4)cc(=O)[nH]3)nc2c1`, the inhibition reads like this: under setting [1], -4.65% (inactive); under setting [2], -12.8%.
Take `Cc1ccc(C)c(C(=O)Nc2nnc(-c3cc(C)ccc3C)o2)c1`: the inhibition was 87.9% (active) under setting [1] and 74.7% under setting [2].
As for `N#Cc1ccc(NC(=O)CSc2ccc(Cl)cc2)cc1`, the inhibition was 10.6% (active) under setting [1] and 56.7% under setting [2].
The corresponding values for `CC(=O)N1CCN(c2cc3c(cc2F)c(=O)c(C(=O)O)cn3C2CC2)CC1` are 97.5% (active) and 97.7%.
The corresponding values for `O=C(C1CCN(c2nnc(-n3cccc3)s2)CC1)N1CCc2ccccc2C1` are 70.1% (active) and 84.1%.
The like results for `CC(=O)Oc1cccc2ccc(C=Cc3cccc(Br)c3)nc12` were, in that order, 87.4% (active) and 84%.
Turning to `Cn1nc([N+](=O)[O-])nc1Oc1ccc(C(C)(C)C)cc1`, the inhibition was 96.8% (active) under setting [1] and 94.8% under setting [2].
With `O=C(NCCN1CCOCC1)c1ccc([N+](=O)[O-])cc1[N+](=O)[O-]`, the inhibition by setting is: under setting [1], 98.1% (active); under setting [2], 94.6%.
The corresponding values for `Cc1cc(C)c2c(c1)c(-c1ccccc1)c(-c1ccccc1)n2CC(O)CN1CCN(CCO)CC1` (stereo not drawn) are 48.4% (active) and 39.3%.
The corresponding values for `COC(=O)COc1ccc2c(=O)c(-c3ccccc3Cl)coc2c1` are 74% (active) and 94.8%.
The corresponding values for `CCOc1ccccc1NC(=O)CSc1nc2ccc(NC(=O)c3ccccc3Cl)cc2s1` are -3.22% (inactive) and -11.8%.
Consider `O=C(Nc1nnc(-c2ccc(Br)cc2)o1)c1ccc(Cl)s1`, for which the inhibition is 32.9% (active) under setting [1] and 79.2% under setting [2].
Turning to `c1ccc(CN2CCN(c3nc(-c4ccccc4)nc(-n4ccnc4)n3)CC2)cc1`, the inhibition is 2.46% (inactive) under setting [1] and -9.34% under setting [2].
As for `Cc1ccc(-c2csc3ncn(C(C)C(=O)OCc4ccccc4Cl)c(=O)c23)cc1` (stereo not drawn), the inhibition reads like this: under setting [1], -5.81% (inactive); under setting [2], 4.87%.
As for `Cc1ccc(-c2nnc(NC(=O)CCOc3ccccc3)o2)c(C)c1`, the inhibition reads like this: under setting [1], 61.8% (active); under setting [2], 78.2%.
Regarding `COC(=O)c1ccc(N2C(=O)CC(N(CCc3ccccc3)C(=S)Nc3ccccc3)C2=O)cc1` (stereo not drawn), the inhibition runs as follows: under setting [1], 2.64% (inactive); under setting [2], -9.4%.
The like results for `CC(=O)Oc1cccc2ccc(C=Cc3ccc(F)cc3)nc12` were, in that order, 86.6% (active) and 89.9%.
The like results for `COc1ccc(NC(=O)CC23CC4CC(CC(C4)C2)C3)cc1[N+](=O)[O-]` were, in that order, 71% (active) and 49.1%.
Regarding `CCOc1cc(CNCc2ccccc2OCc2ccccc2)cc(Cl)c1OCC`, the inhibition runs as follows: under setting [1], 9.66% (inactive); under setting [2], -13.6%.
The corresponding values for `Cc1cnc(NC(=O)CSc2ccc(Cl)cc2)s1` are -1.45% (inactive) and -17.5%.
The corresponding values for `O=c1cnnc(NN=Cc2cc(Br)ccc2O)[nH]1` are 100% (active) and 98.8%.
As to `O=C1CC(c2ccc(Cl)cc2)CC2=C1C(c1ccc(C(F)(F)F)cc1)Nc1ccccc1N2` (stereo not drawn), the inhibition is -1.45% (inactive) under setting [1] and -10.1% under setting [2].
The corresponding values for `COc1cccc(N2CCN(Cc3nc(N)nc(Nc4ccc(C)c(C)c4)n3)CC2)c1` are 29.6% (active) and 48.8%.
The corresponding values for `CCc1c(C)sc(NC(=O)c2c(F)c(F)c(F)c(F)c2F)c1C(=O)OC(C)C` are 98.2% (active) and 95.8%.
For `CC1=CC(C)(C)Nc2ccc(OC(=O)c3cccs3)cc21`, the inhibition is, setting by setting: under setting [1], 49.6% (active); under setting [2], 74.6%.
The corresponding values for `CC(C)c1ccc(Nc2nnc(SCC(=O)Nc3ncc(S(=O)(=O)c4ccc([N+](=O)[O-])cc4)s3)s2)cc1` are -1.44% (inactive) and -2.42%.
